# Test results: the supplement of paper PMC6555819
# Columns and labels:
# Assay in all cases: PBM binding z-score (relative to random genomic background probes); higher = stronger binding; sequences stand for … in GC…GCGATTGACAGCGTAGAATGAAGG
# [1] = test system: RARb homodimer (NR concentration 270 nM)
# Procedure, shortened: (§1)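 Ligand-free nuclear receptor dimers were applied to custom Agilent 4×180K protein-binding microarrays whose double-stranded probes carried direct-repeat seeds, single-nucleotide variants, half-site ablations and random human genomic background sequences in 34-nt variable regions. Incubation lasted 1 h. Binding z-scores were computed against the random background probes from regression-normalized fluorescence.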
# [2] = test system: RARg:RXRa (NR concentration 270 nM, RXRa partner concentration 90 nM)
# Procedure, shortened: as §1
# [3] = test system: RARg homodimer (NR concentration 270 nM)
# Procedure, shortened: as §1
# [4] = test system: RXRa DBDmut IVT, anti-RXR (DBD mutation: RXRa K156A/R161A, NR concentration 90 nM)
# Procedure, shortened: as §1
# [5] = test system: RXRa homodimer (NR concentration 180 nM)
# Procedure, shortened: as §1
# [6] = test system: THRa:RXRa (NR concentration 90 nM, RXRa partner concentration 90 nM)
# Procedure, shortened: as §1
# [7] = test system: THRa homodimer (NR concentration 90 nM)
# Procedure, shortened: as §1
# [8] = test system: VDR homodimer (NR concentration 270 nM)
# Procedure, shortened: as §1
Sequence,PBM binding z-score [1],PBM binding z-score [2],PBM binding z-score [3],PBM binding z-score [4],PBM binding z-score [5],PBM binding z-score [6],PBM binding z-score [7],PBM binding z-score [8]
ATCTCTAGGTAAGACTTAGTTCAGTGAAGAACGC,1.05,0.21,0.357,0.325,0.128,0.798,0.858,0.617
CCTTGCGGGTCACGAGGTTATAGCACGACGAGCG,3.64,5.78,5.02,1.62,6.53,3.68,1.34,1.93
TTACCAAGGTGGAAGGTCGTTGATGCACGCCTTG,0.907,0.595,0.158,-0.443,1.43,0.674,-0.0203,0.895
CCGACTGGGGCAATGTTACCATAACGCACAGCCA,-0.131,0.0448,0.359,-0.0343,-0.0938,-0.53,-0.342,-0.569
TCTGCTAGGTCAGTTGGTCAGATAACGAGCTGCC,2.62,2.67,3.55,0.564,1.03,1.38,0.154,-0.455
TCAGAAAGGTGAAGGTAACTCAGGTACGCAGTCG,2.08,2.32,2.52,1.64,2.41,2.01,0.472,0.477
TCAAATAGGTAAACAGGTGAAAGTCCGTAAGTTA,0.737,0.645,0.221,1.46,1.15,0.783,0.141,0.236
TCTTGTAGATCAGCAGGTTAAGAATGCTGGCCAA,0.138,-0.0809,-0.427,0.415,0.165,0.0436,-0.197,-0.438
AATACAGGGTCAATAGGCCAGAGTAGGTACGAAT,3.5,5.29,4.37,2.4,4.89,3.03,0.474,2.13
CATAAAGGGTCAGCTAGGCCAGAGTAGGGACGGC,4.09,5.41,6.23,1.52,4.42,2.65,0.204,0.783
CCTCGGAGAACAGAAGGTCAGAGCTGTCCGCTTT,2.93,2.11,1.99,0.355,2.01,1.77,-0.175,0.014
CCTACTGGGCCATGGTCATTGATCAGTCAAAGCA,0.781,0.494,0.374,-1.27,-0.0481,0.0106,-0.543,-0.137
ATCTCTGGGTAAAGTTCAGTGAAAGATCGATAGA,2.68,2.19,2.4,1.43,1.57,1.11,0.412,1.62
CCTACTCGGCCAAAGGTCATTGATTCCAATGCTC,4.75,6.07,5.2,1.7,6.26,3.41,1.46,2.63
TAGCCTAGGTCATGGGCAAGTATACCACGCGAAC,3.17,4.22,4.58,0.0807,3.44,3.34,1.26,0.341
TAGCCTAGGTCCTTGGGCCAGTATAGTACGCATC,-0.937,-0.412,-0.296,-1.27,-0.549,-0.732,-1.37,-1.06
CAAACTAGGTCACCGGTAGGTCAAAGTCCGCATG,4.94,7.11,6.27,1.7,4.82,4.3,2.8,2.2
CCTGCTGGGTCATGGTCAGCTAATCTACAGTATG,2.6,3.56,3.65,0.81,2.88,2.04,0.0617,-0.0341
TCGAGTAGGTCAGTCGGGGCATTCAGCCAACATA,2.3,2.49,3.17,0.903,1.32,2.4,-0.201,1.42

Sequence,PBM binding z-score [1],PBM binding z-score [2],PBM binding z-score [3],PBM binding z-score [4],PBM binding z-score [5],PBM binding z-score [6],PBM binding z-score [7],PBM binding z-score [8]
ATCGCTAGGTAACCAAGTTCAGTGAATGCCGAAC,0.915,0.229,0.277,0.0688,0.062,0.934,-0.378,1.7
TCTGCTACGTCAACGATGGTCAGCTAATCTGCTA,-0.67,-0.316,-0.0659,0.0473,-0.261,-0.616,-0.92,-1.61
ACTCGGAGGACAAAGGTCAGTGCTACGCCAGTGA,4.71,5.37,4.99,1.36,4.26,3.38,0.657,1.11
CCTTACGGGTTACGAGGTTATAGCACGACGAGCG,1.24,2.31,1.43,-0.0539,2.99,2.23,0.638,0.469
TCATATAGGTAAAGGTGAAAGTAGAACGATATGA,1.35,1.71,1.43,0.637,2.2,1.36,-0.513,-0.148
CGAACTAGGTCATTGACAGCACAGTGAATAGTAA,2.36,3.46,4.03,2.29,2.47,2.31,0.694,1.08
CCGACTAGGGCAAAGGTTACCATACTCAGTACGA,2.48,3.78,2.11,0.743,4.2,2.14,-0.117,0.229
CGTCCAAGGTAAAGGTCAGTGAAAGAGACTCGAA,4.43,4.58,5.49,0.687,4.48,3.2,0.7,0.765
CGAACGAGGGTATGAGTTGATAGCAAATGCCGAT,-0.208,0.124,0.248,0.658,0.0632,-0.183,-0.485,0.345
TCTATTAGTTGATTAGAGCAACCGAAACAGCGGA,-0.716,0.0982,0.245,0.765,0.293,-0.353,-0.739,0.18
CAGCTTAGGTCAGGGCCAGTATAGGAGGAACGTT,2.93,3.26,4.25,0.68,1.75,3,1.78,0.105
ATATCTAGGTAAAGTTCAGTGAAAGATCGATAGA,2.45,2.04,2.43,1.6,1.53,1.33,0.34,1.78
GCTCGGAGGACTAGGTCAGAGCTTTGTCCGTAGA,1.4,0.32,0.804,-0.871,-0.228,0.731,-0.465,-0.906
TCATCTAGGTAAAAGGTGAAAGTCGGTGTGGTAA,2.04,1.82,0.925,1.24,2.84,1.99,0.446,0.293
AGTCAAAGTTCAGGACGGGGTAACGTAAAGCACG,3.27,5.09,4.51,2.98,3.43,3.8,1.55,2.58
TAGCCTAGGTCATTCAGGGGCCGGTATAGAAAGC,2.86,5.32,4.21,1.88,3.01,3.42,0.635,1.53
TAGCCTAGGTCATGCGGGCCCGTATAGTGTCGGC,2.9,3.77,4.19,0.324,3.06,3.06,1.33,0.149
ACTATTATTTGAGACGAGGGCAACCGATAGGTTG,1.51,0.808,0.929,1.03,0.916,1.12,1.07,1.75
AGTCAAAGTTCAGGACGAGGTAACGTATAGCACG,3.26,4.94,4.94,3.22,3.15,3.88,1.73,2.37

Sequence,PBM binding z-score [1],PBM binding z-score [2],PBM binding z-score [3],PBM binding z-score [4],PBM binding z-score [5],PBM binding z-score [6],PBM binding z-score [7],PBM binding z-score [8]
AATACAGGGTCATCGAAGGCCAGAGTACGCACAG,3.74,5.74,5.31,3.38,6.7,4.62,1.43,3.66
TCTTGTAGATCACCAGGTTAAGAAAGCTGGCCAA,0.501,0.343,-0.0575,1.03,1.06,1.06,0.422,0.245
GGCACGAGGGCAAGTTGATAGCAGAGTTTGATGG,1.6,1.91,2.12,2.06,1.17,1.23,0.0135,1.58
CCTAGTTGGACAAGGTCACACACGCTATAGGTAC,4.19,4.24,4.16,1.75,4.4,3.93,3.3,3.14
GGAACGAGGCCAAGTTGATAGCAGAGTTTGATGG,0.533,0.334,1.03,1.18,-0.0996,0.407,-0.535,0.778
ATCTCTGGGTAACAAGTTCAGTGAAAGAGAGGAC,1.8,1.39,1.59,0.883,0.958,1.21,1.06,2.71
CCTATTAGTTGACCATAAGGGCAACCAAAGCTCG,2.24,1.55,1.14,0.788,0.828,2.02,1.47,0.747
TCTAGTTGGTTAAAGGTCACACACTCGAAATGCG,5.19,6.13,5.53,2.21,6.72,4.02,2.69,2.78
CGTCCAAGGTCAAAGGTCAGTCAAGAGATGACGG,5.67,8.89,8.17,4.11,10.3,4.85,2.87,3.58
AGTCAAAGTTCATCTAGGTTACGTAAGATATGCT,4.3,5.85,6.39,4.52,5.4,3.45,0.553,6.02
CGTCCAAGGTCAGCAGGTCGGTGAAAGCGACGTG,4.14,5.49,6.04,2.37,4.37,3.57,1.92,1.3
CCGACTGGGGCAAGGGTTACCATACTCAGTACGA,1.16,1.49,1.3,-0.851,1.71,0.704,-0.463,0.0843
CGGAGTAGGTTATGGGGCATTCAGGCAACGGTGA,1.26,0.544,0.721,-0.446,0.668,0.705,0.801,0.416
TCTGGTAGGTCAACGATGGTCAGCTAATCTGCTA,3.75,4.31,4.78,1.26,3.49,2.98,0.7,0.622
TCTGTTAGTTGATTAGGGCAACCGAAACAGCGGA,0.861,0.9,0.978,0.605,0.318,0.839,0.442,0.324
CCTTCTGGGCCAAGGTCATTGATCAGTCAAAGCA,3.27,3.66,3.02,1.31,3.24,3.49,2.34,2.71
ATCGAAAGGTCGTGAGGTGAGTATCCAGAAAGGC,2.99,4.59,3.92,1.15,5.24,3.28,1.55,0.852
CAAACTAGGTCAAGATCAAAGTCGGTTTGTGCCA,2.77,3.45,4.74,1.66,2.69,2.75,0.747,0.787
